In the library only some 2% were active in any assay of this set; here they are far more common.
Mcl1 Bid PPI = Mcl-1/Bid interaction inhibition | Q07820 | TR-FRET Mcl-1/Bid-Dy647 peptide binding, 1536-well | inhibition, % at 21.7 µM | 0.97% of 220,000 active;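 active means compounds that cut the binding signal by more than half at the single screening dose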;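 further: His-tagged Mcl-1 with europium anti-His antibody binding Bid BH3 peptide; 0% = Mcl-1 plus peptide wells and 100% = peptide-only wells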
Target sequence (Q07820 whole entry, looked up): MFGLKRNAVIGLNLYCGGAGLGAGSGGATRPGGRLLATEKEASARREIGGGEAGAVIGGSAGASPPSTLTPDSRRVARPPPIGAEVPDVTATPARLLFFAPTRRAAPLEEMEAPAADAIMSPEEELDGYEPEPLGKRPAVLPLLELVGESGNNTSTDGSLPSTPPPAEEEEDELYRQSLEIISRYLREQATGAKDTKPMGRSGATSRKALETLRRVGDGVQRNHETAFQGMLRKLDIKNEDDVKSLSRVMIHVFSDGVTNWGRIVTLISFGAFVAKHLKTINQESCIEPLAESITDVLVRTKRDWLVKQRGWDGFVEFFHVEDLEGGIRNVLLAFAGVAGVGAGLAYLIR
Mcl1 Noxa PPI = Mcl-1/Noxa interaction inhibition | Q07820 | TR-FRET Mcl-1/Noxa peptide binding, 2 h | inhibition, % at 21.7 µM | 1.5% of 220,000 active | AID 1022;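 active means compounds that cut the protein-peptide binding signal by more than 50% relative to plate controls in a single-dose test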;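 further: His-tagged Mcl-1 with rhodamine Noxa BH3 peptide and terbium anti-His antibody; 0% = Mcl-1 plus Noxa peptide wells and 100% = peptide-only wells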
MCL1-BIM inh = disrupts human MCL1 binding to BIM-BH3 peptide. Q07820. GST-MCL1 / FITC-Bim-BH3 fluorescence polarization. inhibition, % at 10.9 µM. 0.68% of 320,000 active. AID 2057;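 active means inhibition above the mean inhibition of all tested compounds plus 3 SD, set per campaign, cut at about 40% in these data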;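 further: 0% = DMSO wells and 100% = unlabeled Bim-BH3 peptide control; higher means more loss of mP so more displacement of Bim peptide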
Bim-Mcl-1 = inhibitors of Bim-Mcl-1 interaction, human. Bead-based flow cytometry, Bim peptide-Mcl-1 binding. inhibition, % at 10 µM. 0.1% of 190,000 active; in the data active means inhibition above about 40%;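 further: 0% = no compound tracer wells and 100% = peptide blocker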
Active calls of the source: *.

CCCc1cc(SCC(=O)Nc2c(C)n(C)n(-c3ccccc3)c2=O)n2c(nc3ccccc32)c1C#N was read as Mcl1 Bid PPI 66*, Mcl1 Noxa PPI -50, MCL1-BIM inh 0 and Bim-Mcl-1 2.
`COc1ccc(CCNC(=O)c2ccc(OC)c(OC)c2)cc1OC` gave MCL1-BIM inh -1.
Screening Nc1ccc(NC(=O)c2ccc(C(=O)Nc3ccc(N)cc3)cc2)cc1 returned Mcl1 Bid PPI 62*, Mcl1 Noxa PPI 23 and MCL1-BIM inh 0.
For COC(=O)CC(c1ccc(OC)c(OC)c1)c1ccc(OC)c(OC)c1 the results were Mcl1 Bid PPI 0, Mcl1 Noxa PPI 17, MCL1-BIM inh 9 and Bim-Mcl-1 -4.
Screening CC1OC(OC2C(Oc3c(-c4ccc(O)cc4)oc4cc(O)cc(O)c4c3=O)OC(COC3O[C@@H](C)[C@H](O)[C@@H](O)C3O)C(O)C2O)C(O)C(O)C1O (stereo partly specified) returned MCL1-BIM inh 1.
CCn1c(=O)ccc2cc([N+](=O)[O-])ccc21 was read as Mcl1 Bid PPI 2, Mcl1 Noxa PPI 9, MCL1-BIM inh 3 and Bim-Mcl-1 -2.
Screening Cc1nc2ccccn2c1-c1ccnc(=S)[nH]1 returned Mcl1 Bid PPI -30, Mcl1 Noxa PPI 57* and MCL1-BIM inh 6.
Screening Cc1ccc(N(Cc2ccccc2F)S(C)(=O)=O)cc1C returned Mcl1 Bid PPI 0, Mcl1 Noxa PPI -12, MCL1-BIM inh 5 and Bim-Mcl-1 0.
Screening c1ccc2oc(C3=NNC(=NC4CC4)SC3)cc2c1 returned Mcl1 Bid PPI -64, Mcl1 Noxa PPI -140, MCL1-BIM inh -21 and Bim-Mcl-1 -4.
For CCOC(=O)CC(=O)Nc1ccn[nH]1 the results were Mcl1 Bid PPI -1, Mcl1 Noxa PPI 55* and MCL1-BIM inh -7.
Oc1ccc(/C=N/NC(=S)Nc2cccnc2)cc1O was read as Mcl1 Bid PPI -58, Mcl1 Noxa PPI 59*, MCL1-BIM inh 47* and Bim-Mcl-1 -2.
For Cc1ccc(-n2nc3c(c2NC(=O)C(C)C)CS(=O)(=O)C3)c(C)c1 the results were MCL1-BIM inh -2.
Screening Cc1cc(NC(=O)c2cc3cccc([N+](=O)[O-])c3[nH]2)ccc1F returned Mcl1 Bid PPI -2, Mcl1 Noxa PPI 54* and MCL1-BIM inh -8.
Screening Cc1ccc(C(=O)C[n+]2cccc3ccccc32)cc1 returned Mcl1 Bid PPI 0, Mcl1 Noxa PPI -5, MCL1-BIM inh -2 and Bim-Mcl-1 -2.
`CCN(C(=O)CSc1nnc(SC(C)C)s1)C1CCS(=O)(=O)C1` (stereo unspecified) gave MCL1-BIM inh 2.
For N#Cc1nc(-c2ccc(OCc3ccc(Cl)cc3)cc2)oc1NCc1cccnc1 the results were Mcl1 Bid PPI 23, Mcl1 Noxa PPI 57*, MCL1-BIM inh 5 and Bim-Mcl-1 1.
Screening CCOCCCN(Cc1cc2cc(C)cc(C)c2[nH]c1=O)C(=O)N(CC)CC returned Mcl1 Bid PPI 14, Mcl1 Noxa PPI 16, MCL1-BIM inh 11 and Bim-Mcl-1 -3.
COc1ccc(NC(=O)Cn2ncc(Cl)c(Cl)c2=O)cc1S(=O)(=O)N1CCOCC1 was read as Mcl1 Bid PPI -16, Mcl1 Noxa PPI 78*, MCL1-BIM inh 27 and Bim-Mcl-1 0.
For COc1ccccc1N1C(=O)C2C(c3ccc(F)cc3)NN(C(=O)c3ccc(C)cc3)C2C1=O (stereo unspecified) the results were Mcl1 Bid PPI -34, Mcl1 Noxa PPI 16, MCL1-BIM inh 1 and Bim-Mcl-1 1.
CC1Cc2ccccc2N1C(=O)CCS(=O)(=O)c1ccc2c(c1)NC(=O)CS2 (stereo unspecified) was read as MCL1-BIM inh -9.
Cc1cc(NC(=O)CSc2nc(-c3ccccc3)cs2)no1 was read as Mcl1 Bid PPI 3, Mcl1 Noxa PPI -3, MCL1-BIM inh 4 and Bim-Mcl-1 -1.
For O=[N+]([O-])c1ccc2c(c1)N([O-])C1(CCCCC1)[N+]2=O the results were Mcl1 Bid PPI -24 and Mcl1 Noxa PPI 83*.
`O=C(CNC(=S)N(Cc1ccccc1)Cc1cccnc1)NC1CCCC1` gave Mcl1 Bid PPI -10, Mcl1 Noxa PPI 10, MCL1-BIM inh -2 and Bim-Mcl-1 0.
Screening COC(=O)c1ccc(=O)c2nc3/c(=C/O)c(O)cc(=O)c3[nH]c12 returned Mcl1 Bid PPI 75*, Mcl1 Noxa PPI 98* and MCL1-BIM inh 97*.
For C=CCNc1nc(C)c(C(C)=O)cc1C#N the results were Mcl1 Bid PPI -3, Mcl1 Noxa PPI 10, MCL1-BIM inh -6 and Bim-Mcl-1 4.
Screening CN(CCOc1ccccc1Cl)Cc1ccccc1 returned MCL1-BIM inh 4.
`CCn1cc(C(=O)Nc2ccc(-n3cnnn3)c(OC)c2)c(=O)c2ccc(C)nc21` gave Mcl1 Bid PPI 48, Mcl1 Noxa PPI 58* and Bim-Mcl-1 2.
Screening COc1ccc(OC)c(NC(=O)c2ccc3c(c2)C(=O)N(CC2CCCO2)C3=O)c1 (stereo unspecified) returned MCL1-BIM inh 8.
`CC(=O)N[C@@H](Cc1c[nH]c2ccccc12)C(=O)OCc1cc(C(F)(F)F)cc(C(F)(F)F)c1` gave MCL1-BIM inh 1.
Screening Cc1cc(C(=O)NCC(c2cccs2)N2CCOCC2)ccc1[N+](=O)[O-] (stereo unspecified) returned MCL1-BIM inh -4.
Screening O=C(NC1CC1)c1cc(-c2ccco2)nc2ccccc12 returned Mcl1 Bid PPI 39 and Mcl1 Noxa PPI 105*.
For COc1ccc(CCN2CC(C(=O)N(C)Cc3cccnc3)CC2=O)cc1OC (stereo unspecified) the results were MCL1-BIM inh 2.
For O=C(CN1C(=O)NC2(CCc3ccccc3C2)C1=O)Nc1ccc(F)cc1 (stereo unspecified) the results were Mcl1 Bid PPI 88*, Mcl1 Noxa PPI -12, MCL1-BIM inh 3 and Bim-Mcl-1 -8.
For CCCCN(C)C(=O)c1coc(=O)c2ccccc12 the results were Mcl1 Bid PPI 94*, Mcl1 Noxa PPI -16, MCL1-BIM inh 4 and Bim-Mcl-1 -1.
COc1ccc(NC(=O)COc2ncnc3ccccc23)cc1S(=O)(=O)N1CCOCC1 was read as Mcl1 Bid PPI -18, Mcl1 Noxa PPI -11, MCL1-BIM inh 0 and Bim-Mcl-1 41*.
For COc1ccc(/C=C(/NC(=O)c2ccccc2)C(=O)N2CCOCC2)cc1OC the results were MCL1-BIM inh 3.
For O=C1CSC(=S)N1c1ccc(F)cc1 the results were MCL1-BIM inh 7.
COc1ccc(CN2C(=O)c3cccnc3C2O)cc1 (stereo unspecified) was read as Mcl1 Bid PPI 92*, Mcl1 Noxa PPI 25, MCL1-BIM inh 2 and Bim-Mcl-1 0.
Screening O=C(CSc1nnc(COc2ccccc2Cl)o1)NC(=O)NCc1ccco1 returned Mcl1 Bid PPI -40, Mcl1 Noxa PPI 81* and MCL1-BIM inh 25.

Bioassay records as filed in PubChem.
